Bioassay records: PubChem BioAssay, National Center for Advancing Translational Sciences (NCATS)
FUS yeast rescue = suppressors of FUS proteinopathy in yeast; S. cerevisiae FUS-expressing, growth rescue, OD600, 24 h; Potency, µM (titrated, usually from 76.6 µM), hits mostly activators; 0.24% of 390,000 active; AID 1347120; note: nearly all actives have a fitted effect of over 55% in size
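Yeast FUS proteinopathy model; galactose-induced FUS (2%), starting OD 0.005. Cpds in dilution series, 24hr, 30C, 99% humidity. Abs 600 nm growth. Pos ctrl CP55940 (top 92uM final); neg ctrl DMSO.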
aSyn yeast inh = inhibitors of alpha-synuclein toxicity in yeast; Yeast expressing alpha-synuclein, growth rescue, BacTiter-Glo, 24 h; Potency, µM (titrated, usually from 46.1 µM), most hits filed as activators; 0.14% of 370,000 active; AID 652106; note: nearly all actives have a fitted effect of over 65% in size
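Rescue of yeast growth: cells expressing toxic alpha-synuclein, induced in galactose at OD600 0.02, incubated with compound 24 h at 30 C. ATP luminescence quantified growth; inhibitors of toxicity appear as activators.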
GRP78 ERSR act = inducers of ER stress response in human glioma cells | U87-MG GRP78 promoter luciferase reporter, 16 h | Potency, µM, usual class: activators | 0.02% of 420,000 active; note: series mostly up to about 76 µM; nearly all actives have a fitted effect of over 35% in size
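Stably transfected U87-MG human glioma cells carrying a GRP78-based luminescent sensor were seeded at 1000 cells/well, pin-dosed with compounds and incubated 16 h. Luciferase reagent was then added, and end-point luminescence was read after 10 min at room temperature.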
Abeta yeast res = restores growth of yeast expressing A-beta42 peptide; yeast expressing A-beta42, growth rescue, OD600, 48 h; response scale: 0% DMSO, 100% iron-clioquinol control; Potency, µM (top dose mostly 46.1 µM), usual class: activators; 0.063% of 410,000 active; AID 1347071; note: nearly all actives have a fitted effect of over 55% in size
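Yeast growth medium received pinned compounds, then yeast cells expressing toxic A-beta were added; plates incubated at 30 C for 48 hr. Growth read as absorbance at 600 nm, normalized to DMSO and equimolar FeCl3 plus clioquinol controls.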
MBNL1 CUG block = blocks human MBNL1 binding to CUG repeat RNA | Q9NR56 | TR-FRET MBNL1-His/biotin-(CUG)12 binding, 665/545 ratio | Potency, µM (series often up to 57.5 µM), usual class: inhibitors | 0.036% of 280,000 active; active = well fitted inhibition curve with a large enough effect in the signal ratio, with a control signal flat, not every such curve was filed as active; inconclusive = small, poorly fitted or top-dose-only effect, or effect the other way, or a change in a side signal; inactive = no such curve, though single readings can be large or run the other way; the % refers to the signal ratio
Target sequence (Q9NR56 whole entry, looked up): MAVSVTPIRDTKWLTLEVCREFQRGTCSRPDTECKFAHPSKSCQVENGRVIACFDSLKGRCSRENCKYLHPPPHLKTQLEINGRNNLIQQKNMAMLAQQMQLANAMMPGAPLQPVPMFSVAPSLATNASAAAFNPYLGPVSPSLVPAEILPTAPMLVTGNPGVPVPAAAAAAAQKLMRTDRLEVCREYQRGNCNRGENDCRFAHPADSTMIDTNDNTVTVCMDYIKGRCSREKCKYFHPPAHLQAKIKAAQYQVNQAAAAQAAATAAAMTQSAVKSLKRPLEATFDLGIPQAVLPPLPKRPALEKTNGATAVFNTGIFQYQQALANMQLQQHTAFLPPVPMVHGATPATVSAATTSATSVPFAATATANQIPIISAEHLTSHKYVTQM
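TR-FRET between His-tagged MBNL1 and biotin-(CUG)12 RNA, detected with Tb anti-His antibody (0.055 ng/ul) and streptavidin-XL665 (5 nM), 60 min at room temperature. Compounds titrated 92 nM to 58 uM; 665/545 nm ratio normalized to buffer and complex controls.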
TDP-43 yeast inh = rescues yeast growth from TDP-43 toxicity | TDP-43 expressing yeast growth rescue, BacTiter-Glo, 24 h | Potency, µM (top dose mostly 46.1 µM), usual class: activators | 1.8% of 410,000 active | AID 652104; note: nearly all actives have a fitted effect of over 50% in size
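Cell-based yeast growth screen: TDP-43 expression induced in galactose, inoculum OD600=0.02 after raffinose pregrowth to mid-log. Read-out BacTiter-Glo luminescence at 24 hr, 30 deg C; inhibition of toxicity seen as signal increase.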
Hits are given with their value; i = inactive; ? = inconclusive; nt = no result shown. Shown are actives, neighbours in structure and some others; about 2% of the full set was active somewhere. Unless noted, calls come from the whole dose curve; as a rule, active = well fitted curve in the direction sought with a large enough effect; inconclusive = small, poorly fitted or top-dose-only effect, or another doubt; inactive = no such curve, though single readings can be large; an effect the other way counts as inactive or inconclusive.

SMILES	FUS yeast rescue	aSyn yeast inh	GRP78 ERSR act	Abeta yeast res	MBNL1 CUG block	TDP-43 yeast inh
CC(C)c1onc(C(=O)Nc2cccc(Cl)c2)c1[N+](=O)[O-]	i	i	i	i	i	10µM
O=C(O)c1ccccc1-c1ccccc1C(=O)Nc1cccc(Br)c1	i	i	i	i	?	i
COc1ccc2sc(-c3ccccc3OC)c(-c3ccc(OCCN4CCOCC4)cc3)c2c1	?	i	i	i	nt	i
COc1ccc(C(=O)CSc2nnc(-c3n[nH]c4c3CCC4)n2N)cc1OC	i	nt	nt	nt	nt	nt
CCN(Cc1ccccc1)S(=O)(=O)c1ccc(C(=O)Nc2nnc(C)o2)cc1	i	?	i	?	i	?
CCOC(=O)c1[nH]c2ccccc2c1NC(=O)c1cc(Cl)ccc1Cl	i	nt	i	i	nt	i
CCCCCCCCCCCCCCCC[n+]1ccc(C)cc1	nt	nt	i	nt	nt	nt
CC1(C(=O)NCC2CCCCC2)CCN1C(=O)Cc1ccc(-c2ccccc2)cc1 (configuration not stated)	?	i	i	i	nt	20µM
COc1ccc(-c2cc(C(=O)N3CCCc4ccccc43)no2)cc1OC	?	i	i	i	i	16µM
Cc1cc(-n2c(C)cc(C(=O)CCl)c2C)no1	i	i	i	i	i	3.55µM
Cc1ccc(C2OC34CCCCCC3C(C#N)(C(=N)O4)C2(C#N)C#N)cc1 (configuration not stated)	i	i	i	i	nt	1.3µM
CCN(C(=O)/C=C/c1ccc(OC)cc1)C1CCCCC1	i	i	i	i	i	18µM
COc1ccc(-n2c(SCc3nc4ccccc4[nH]3)nc3ccccc3c2=O)cc1	35µM	nt	nt	nt	nt	nt
O=C1c2ccccc2C(=O)c2cc(Cn3cc(-c4cccc(C(F)(F)F)c4)nn3)ccc21	nt	nt	i	nt	nt	nt
COc1cc(-c2coc3c(C(=O)NC4CCCCC4)cccc23)ccc1O	?	i	i	i	nt	35µM
Nc1nc(Cl)nc2c1ncn2C1CCC(CO)O1 (configuration not stated)	i	i	i	i	nt	i
CSc1nc(N2CCN(c3ccccc3Cl)CC2)c2ccccc2n1	i	i	i	i	i	12.6µM
CCc1nc2ccc(C(=O)Nc3cc(-c4ccccc4)ccc3OC)cn2c1N(C)CCCc1ccccc1	?	i	i	i	nt	20µM
C[C@@H](c1ccccc1)N1C[C@H](COCc2ccccc2)Oc2cc(N3CCC[C@H]3C(N)=O)ccc2S1(=O)=O	?	i	nt	i	nt	i
CCN=c1scc(-c2ccco2)n1/N=C/c1ccc(O)cc1	?	i	i	i	?	18µM
COC1OC(c2ccccc2)=C(c2ccc(C(N)=O)cc2)c2ccc(F)cc21 (configuration not stated)	i	i	nt	i	nt	i
COc1ccc(C(=O)OCC(=O)NC(=O)NC2CCCC2)c(O)c1	i	i	i	i	i	i
O=C1C(=C(c2ccccc2)N2CCOCC2)Cc2ccccc21	i	i	i	i	nt	13µM
CCCn1nc(NS(C)(=O)=O)c2cc3cccc(C)c3nc21	?	i	i	i	i	35µM
CC(=O)c1ccc(NS(=O)(=O)c2c(C)nc3scc(C)n3c2=O)cc1	i	nt	i	i	nt	i
SMILES	FUS yeast rescue	aSyn yeast inh	GRP78 ERSR act	Abeta yeast res	MBNL1 CUG block	TDP-43 yeast inh
Cc1ccccc1C(=O)NNC(=S)NC(=O)c1ccc(Cl)cc1Cl	i	1.6µM	i	?	i	10µM
CCOC(=O)c1ccc(NC(=O)CSc2c3c(nc4cc(Cl)ccc24)CCCC3)cc1	i	nt	i	i	nt	16µM
CCCCCCCCCCCCCCCCCCN(CCCCCCCCCCCCCCCCCC)c1ccc(/C=C/c2ccc(C=O)cc2)cc1	nt	nt	i	nt	nt	nt
CCCCCCOc1ccc(NC(=O)CC2C(=O)N(CC)C(=S)N2Cc2ccco2)cc1 (configuration not stated)	nt	14µM	i	i	i	?
Cc1ccc(NC(=O)Cn2c(=O)n(CCC(=O)N3CCc4ccccc4C3)c(=O)c3ccccc32)c(C)c1	i	nt	i	i	nt	i
Cn1ncc(Cl)c1C(=O)N1CCN(c2ccccc2)CC1	i	i	i	i	i	i
c1ccc(-c2c[nH]c3cccc(-c4cc5ccccc5o4)c23)cc1	i	nt	nt	nt	nt	nt
O=C(Nc1ccc2c(c1)OCCO2)C1CC1c1ccccc1 (configuration not stated)	nt	i	i	?	i	25µM
CCCSc1nc(NCc2ccco2)c2c3c(sc2n1)COC(C)(C)C3	?	i	i	i	i	20µM
Cc1cc[n+](C2CCCCC2)c2ccccc12	nt	nt	i	nt	nt	nt
COc1ccc(C(=O)CC2(C(=O)O)CCCCC2)cc1	i	i	i	i	i	16µM
Cc1cc(C)cc(Nc2ncc3c(n2)CC(c2ccco2)CC3=O)c1 (configuration not stated)	?	i	i	i	i	15.8µM
Nn1c(SCC(=O)N2CCOCC2)nnc1-c1cc(-c2ccc(F)cc2)n[nH]1	i	nt	nt	nt	nt	nt
O=C(NC(=S)NCc1ccccc1)c1cccs1	i	i	i	?	i	13µM
COc1ccc(Cl)cc1NC(=O)CC(C)=O	i	i	i	i	i	i
CCc1nc2cc(C(=O)N(C)C3CCOC3)cc(NC(=O)c3ccccc3OC)c2n1C (configuration not stated)	nt	nt	i	nt	nt	nt
CSc1nn(Cc2ccc(Cl)cc2)c(N(C(C)=O)C(C)=O)c1S(=O)(=O)c1ccccc1	i	nt	i	i	nt	?
COC(=O)[C@@H]1CCCN1C(=O)c1c(OC)cc(=O)n2c1CCN(Cc1ccc3c(c1)CCO3)CC2	nt	nt	i	nt	nt	nt
CCCC(CCC)C(N)=O	nt	nt	i	nt	nt	nt
CC(=O)Nc1ccc(S(=O)(=O)N(Cc2ccccc2)Cc2ccccc2)cc1	?	nt	i	i	nt	20µM
Cc1ccc(S(=O)(=O)Nc2ccc3nc(C)sc3c2)cc1	i	i	i	i	i	i
COc1ccc(CCCC(=O)NCc2ccccc2)cc1C	nt	i	i	i	nt	17.8µM
CCC1C(=O)NCCN1Cc1ccc2c(c1)CN(Cc1cccn1-c1ccc(Cl)cn1)CCO2 (configuration not stated)	nt	nt	i	nt	nt	nt
